Tgondii IFNg: T. gondii growth inhibition with IFN-gamma, primary screen, cell-based; 3.8% of 69,000 active; activity change, negative = inhibition, % (test concentration not listed); Toxoplasma gondii growth in IFN-gamma-treated host cells; hits give low values; in the data active = activity change below about -70%, passing the limit was not always enough;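 also: host cells are HeLa cells infected with Toxoplasma gondii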
An asterisk follows results filed as active; ! = not active in a repeat. Only a selection was taken, and hits are over-represented in it overall.

SMILES	Tgondii IFNg
COc1ccc(-n2c(-c3ccccc3)cnc2SCC(=O)Nc2cc(C)cc(C)c2)cc1	-98*
Cc1ccc(CNCC2(O)CCCN(CCc3ccccc3)C2=O)o1 (stereo not drawn)	-3
CCn1c2ccccc2c2cc(CN3CCN(Cc4ccco4)CC3)ccc21	-14
CC(=O)N1C2CCN(C(N)=O)CC2C[C@H]1Cn1cncn1 (stereo partly drawn)	2
CCc1nc(C)c(C(=O)N(C)Cc2csc(C(C)C)n2)o1	-92*
Cc1nc2sccn2c1C(=O)N1CCNCC1C(=O)N1CCOCC1 (stereo not drawn)	1
C=CCc1c(C)nc(SC)nc1Nc1ccc(C(=O)O)cc1	-7
CN(Cc1cnc(N2CCOCC2)s1)Cc1ccccc1N1CCOCC1	10
CC(=O)O[C@@]12CO[C@@H]1C[C@H](O)[C@@]1(C)C(=O)[C@H](O)C3=C(C)[C@@H](OC(=O)[C@H](O)[C@@H](NC(=O)OC(C)(C)C)c4ccccc4)C[C@@](O)([C@@H](OC(=O)c4ccccc4)[C@H]21)C3(C)C	-72*!
Cc1cc(-c2ccccc2)nc2oc3c(c12)NC(=O)CN(c1cccc(Cl)c1)C3=O	-48
COc1ccc(-c2nnc(-c3nc(NCCc4ccccc4)c4ccccc4n3)o2)cc1	-34
CCCC(=O)N1CCc2c([nH]c3ccccc23)C1c1ccc(OCC)cc1 (stereo not drawn)	-37
COc1nccnc1-c1c[nH]c2ccc(C)cc12	138
CS(=O)(=O)N[C@H]1CN(c2ncc(F)cn2)C2CCCOC21 (stereo partly drawn)	-24
CN(C)C(=O)C1OC2(CCN(C(N)=O)CC2)c2ccccc21 (stereo not drawn)	-12
COc1ccc(-c2nc(C)c(CCNC(=O)C(=O)Nc3cc(C)cc(C)c3)s2)cc1	3
Cc1cc(CN(C)Cc2ccc(OCc3ccc4c(c3)OCO4)cc2)n[nH]1	-17
Cc1cc(-n2cccn2)ccc1CN1CCOCC(CN(C)C)C1 (stereo not drawn)	-8
COc1cc(OC)cc(C(=O)Nc2ccc(-c3nc(-c4cc(C)ccc4C)co3)cc2)c1	-40
COCCn1cnnc1C(C)NC1CCSCC1 (stereo not drawn)	8
Cc1ccc(-c2cc(-c3ccccc3)nc3sc4c(c23)CCCC4)cc1	33
Cc1ccc(OCC(=O)NCCc2sc(-c3ccc(F)cc3)nc2C)cc1	-24
Cn1nc(CN2CCCC2=O)c2c1CN(CC1CCOC1)C2 (stereo not drawn)	-35
O=C(c1cccs1)N1CCC2(CC1)Nc1cc(F)ccc1-n1cccc12	94
C=CCN(Cc1ccc(F)cc1)C(=O)c1ccc(CN2CCCC2)o1	-11
Cn1cc(N2CC3(CCN(CCO)C3)CC2=O)cn1 (stereo not drawn)	-87*
Cn1ccnc1-c1cnc(NCc2ccccn2)nc1-c1ccco1	26
O=c1nc(SCc2ccc(Cl)cc2)nc(-c2ccccc2)[nH]1	-44
